# Source: paper PMC7862700, “An all-to-all approach to the identification of sequence-specific readers for epigenetic DNA modifications on cytosine”
# What was measured:
# Test in all cases: DAPPL (digital affinity profiling via proximity ligation, sequencing); 10 mM Tris-HCl pH 7.5, 50 mM NaCl, 1 mM DTT, 4% glycerol, room temperature, 30 min; GST-TFs on glutathione beads, 16-mer random dsDNA library, 0.1% formaldehyde crosslink after washing; high values mean tight binding
# FEV = target: T1, FEV (Homo sapiens, UniProt Q99581 1-238); conditions: protein: recombinant; tags: N-terminal GST; dsDNA, one strand shown
# T1 sequence: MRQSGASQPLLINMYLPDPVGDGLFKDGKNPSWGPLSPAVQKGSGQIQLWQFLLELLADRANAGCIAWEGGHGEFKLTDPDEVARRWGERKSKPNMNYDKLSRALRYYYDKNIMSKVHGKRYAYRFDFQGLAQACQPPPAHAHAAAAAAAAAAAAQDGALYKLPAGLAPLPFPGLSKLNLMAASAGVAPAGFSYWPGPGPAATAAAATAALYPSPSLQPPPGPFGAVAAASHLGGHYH
# Summary of the method: (§1)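 Pools were built from human transcription factors expressed in yeast as GST fusions, captured on glutathione beads and DNA-barcoded, along with a tag-only sample. Incubation with 200 nmole of a 16-mer random double-stranded DNA library lasted 30 min at room temperature in Tris/NaCl/DTT/glycerol buffer, and was followed by washing, 0.1% formaldehyde crosslinking, proximity ligation, PCR amplification and Illumina NextSeq500 sequencing. Binding signal is the quotient of each hexamer's read frequency for a factor and its frequency for the tag-only sample.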
# ETV5 = ETV5 (Homo sapiens, UniProt P41161 1-510); conditions: protein: recombinant; tags: N-terminal GST; dsDNA, one strand shown
# Chain of ETV5 (P41161 whole entry): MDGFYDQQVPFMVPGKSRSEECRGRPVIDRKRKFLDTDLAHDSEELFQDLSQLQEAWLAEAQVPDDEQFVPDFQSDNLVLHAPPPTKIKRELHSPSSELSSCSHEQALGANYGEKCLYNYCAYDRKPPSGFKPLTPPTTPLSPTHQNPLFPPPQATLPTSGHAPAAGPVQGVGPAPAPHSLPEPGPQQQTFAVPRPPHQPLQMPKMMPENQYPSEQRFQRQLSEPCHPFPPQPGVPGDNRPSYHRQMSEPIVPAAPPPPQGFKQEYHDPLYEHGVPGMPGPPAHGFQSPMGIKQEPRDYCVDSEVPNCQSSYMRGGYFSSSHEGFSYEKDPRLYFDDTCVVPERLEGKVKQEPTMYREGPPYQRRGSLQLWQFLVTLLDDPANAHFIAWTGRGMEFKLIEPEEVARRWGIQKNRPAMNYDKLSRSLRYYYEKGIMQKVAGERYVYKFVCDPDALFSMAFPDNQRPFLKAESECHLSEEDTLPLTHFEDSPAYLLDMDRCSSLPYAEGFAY
# Summary of the method: as §1
# HSF1 = HSF1 (Homo sapiens, UniProt Q00613 1-529); conditions: protein: recombinant; tags: N-terminal GST; chain copies: 3; dsDNA, one strand shown
# Chain of HSF1 (Q00613 whole entry): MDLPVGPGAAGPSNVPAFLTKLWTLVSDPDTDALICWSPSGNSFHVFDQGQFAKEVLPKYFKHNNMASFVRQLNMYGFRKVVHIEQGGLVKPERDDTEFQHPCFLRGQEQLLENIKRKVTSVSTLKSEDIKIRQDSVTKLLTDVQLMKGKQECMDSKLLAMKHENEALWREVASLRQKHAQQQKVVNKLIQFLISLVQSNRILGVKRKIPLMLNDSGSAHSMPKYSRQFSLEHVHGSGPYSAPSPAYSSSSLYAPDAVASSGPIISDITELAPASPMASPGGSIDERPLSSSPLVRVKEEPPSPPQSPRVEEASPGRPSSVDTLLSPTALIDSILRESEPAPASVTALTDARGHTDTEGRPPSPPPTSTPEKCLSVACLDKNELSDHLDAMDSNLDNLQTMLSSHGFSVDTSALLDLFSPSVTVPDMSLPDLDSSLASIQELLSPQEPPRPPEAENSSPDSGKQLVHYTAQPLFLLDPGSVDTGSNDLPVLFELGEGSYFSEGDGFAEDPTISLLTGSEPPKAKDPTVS
# Summary of the method: as §1
# SPIC = target: T2, SPIC (Homo sapiens, UniProt Q8N5J4 1-248); conditions: protein: recombinant; tags: N-terminal GST; dsDNA, one strand shown
# T2 sequence: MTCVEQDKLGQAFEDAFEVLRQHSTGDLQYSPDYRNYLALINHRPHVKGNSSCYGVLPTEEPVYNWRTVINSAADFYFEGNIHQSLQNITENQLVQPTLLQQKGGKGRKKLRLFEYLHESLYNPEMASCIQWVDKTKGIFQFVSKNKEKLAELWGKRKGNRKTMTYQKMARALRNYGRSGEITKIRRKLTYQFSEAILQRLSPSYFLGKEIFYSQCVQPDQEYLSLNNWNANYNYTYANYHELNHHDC
# Summary of the method: as §1
# ELF4 = ELF4 (Homo sapiens, UniProt Q99607 1-663); conditions: protein: recombinant; tags: N-terminal GST; dsDNA, one strand shown
# Chain of ELF4 (Q99607 whole entry): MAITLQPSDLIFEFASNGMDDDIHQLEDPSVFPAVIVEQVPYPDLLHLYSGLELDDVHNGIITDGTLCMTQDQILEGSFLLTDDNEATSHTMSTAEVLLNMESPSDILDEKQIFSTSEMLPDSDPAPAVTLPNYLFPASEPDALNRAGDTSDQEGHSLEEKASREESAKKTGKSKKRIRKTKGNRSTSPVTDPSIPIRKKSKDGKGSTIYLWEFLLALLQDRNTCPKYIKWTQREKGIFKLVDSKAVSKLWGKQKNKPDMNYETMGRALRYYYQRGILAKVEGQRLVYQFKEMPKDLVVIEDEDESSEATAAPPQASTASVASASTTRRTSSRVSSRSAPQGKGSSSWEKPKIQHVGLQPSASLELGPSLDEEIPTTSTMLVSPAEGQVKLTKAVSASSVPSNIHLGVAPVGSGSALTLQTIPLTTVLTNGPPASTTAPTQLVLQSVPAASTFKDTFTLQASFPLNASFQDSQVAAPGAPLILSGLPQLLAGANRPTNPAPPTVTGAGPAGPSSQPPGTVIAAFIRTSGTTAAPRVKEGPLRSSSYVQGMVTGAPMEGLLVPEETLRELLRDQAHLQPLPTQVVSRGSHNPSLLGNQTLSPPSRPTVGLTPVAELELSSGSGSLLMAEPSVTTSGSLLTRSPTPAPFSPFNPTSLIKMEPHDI
# Summary of the method: as §1
# ELK4 = target: T3, ELK4 (Homo sapiens, UniProt P28324-2 1-405); conditions: protein: recombinant; tags: N-terminal GST; dsDNA, one strand shown
# T3 sequence: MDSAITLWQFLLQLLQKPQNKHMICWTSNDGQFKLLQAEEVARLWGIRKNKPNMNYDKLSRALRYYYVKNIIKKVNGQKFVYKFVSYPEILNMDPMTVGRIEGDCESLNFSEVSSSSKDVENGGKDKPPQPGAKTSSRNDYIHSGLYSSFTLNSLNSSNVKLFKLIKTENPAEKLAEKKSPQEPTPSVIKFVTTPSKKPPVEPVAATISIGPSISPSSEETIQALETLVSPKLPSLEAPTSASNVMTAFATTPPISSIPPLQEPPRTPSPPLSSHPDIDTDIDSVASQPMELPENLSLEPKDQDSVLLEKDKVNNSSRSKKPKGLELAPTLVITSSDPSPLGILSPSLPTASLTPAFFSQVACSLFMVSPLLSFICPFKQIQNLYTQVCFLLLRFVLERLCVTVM
# Summary of the method: as §1
# ETV2 = target: T4, ETV2 (Homo sapiens, UniProt O00321 1-342); conditions: protein: recombinant; tags: N-terminal GST; dsDNA, one strand shown
# T4 sequence: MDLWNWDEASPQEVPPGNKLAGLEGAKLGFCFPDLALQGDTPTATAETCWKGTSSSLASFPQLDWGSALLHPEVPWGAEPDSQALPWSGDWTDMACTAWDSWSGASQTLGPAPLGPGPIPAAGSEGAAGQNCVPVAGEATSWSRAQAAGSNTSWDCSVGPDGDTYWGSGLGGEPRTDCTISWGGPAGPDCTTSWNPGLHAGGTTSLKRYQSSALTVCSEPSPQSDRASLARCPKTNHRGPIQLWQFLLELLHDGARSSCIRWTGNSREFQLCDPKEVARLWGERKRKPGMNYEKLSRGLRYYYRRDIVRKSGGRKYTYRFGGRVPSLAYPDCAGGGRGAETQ
# Summary of the method: as §1
# ELF3 = target: T5, ELF3 (Homo sapiens, UniProt P78545 1-371); conditions: protein: recombinant; tags: N-terminal GST; dsDNA, one strand shown
# T5 sequence: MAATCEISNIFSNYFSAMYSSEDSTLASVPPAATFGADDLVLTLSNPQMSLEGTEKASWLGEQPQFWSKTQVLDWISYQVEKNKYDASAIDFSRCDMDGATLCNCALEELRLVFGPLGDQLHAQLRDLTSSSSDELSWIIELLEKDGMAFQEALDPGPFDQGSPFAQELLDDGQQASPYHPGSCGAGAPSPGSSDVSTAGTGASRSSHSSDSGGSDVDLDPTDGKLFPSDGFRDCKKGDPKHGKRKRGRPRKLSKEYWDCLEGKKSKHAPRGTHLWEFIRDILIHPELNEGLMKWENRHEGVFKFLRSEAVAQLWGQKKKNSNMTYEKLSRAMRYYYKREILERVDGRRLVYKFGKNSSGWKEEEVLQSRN
# Summary of the method: as §1
# CRX = CRX (Homo sapiens, UniProt O43186 1-299); conditions: protein: recombinant; tags: N-terminal GST; dsDNA, one strand shown
# Chain of CRX (O43186 whole entry): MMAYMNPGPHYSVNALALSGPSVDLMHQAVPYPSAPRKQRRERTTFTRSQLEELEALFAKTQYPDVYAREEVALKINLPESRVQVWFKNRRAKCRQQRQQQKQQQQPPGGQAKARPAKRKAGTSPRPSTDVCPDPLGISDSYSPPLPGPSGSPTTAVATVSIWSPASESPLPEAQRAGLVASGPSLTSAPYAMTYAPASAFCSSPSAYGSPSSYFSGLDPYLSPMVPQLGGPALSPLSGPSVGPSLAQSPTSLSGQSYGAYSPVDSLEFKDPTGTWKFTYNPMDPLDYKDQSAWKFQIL
# Summary of the method: as §1
# ETV1 = ETV1 (Homo sapiens, UniProt P50549 1-477); conditions: protein: recombinant; tags: N-terminal GST; dsDNA, one strand shown
# Chain of ETV1 (P50549 whole entry): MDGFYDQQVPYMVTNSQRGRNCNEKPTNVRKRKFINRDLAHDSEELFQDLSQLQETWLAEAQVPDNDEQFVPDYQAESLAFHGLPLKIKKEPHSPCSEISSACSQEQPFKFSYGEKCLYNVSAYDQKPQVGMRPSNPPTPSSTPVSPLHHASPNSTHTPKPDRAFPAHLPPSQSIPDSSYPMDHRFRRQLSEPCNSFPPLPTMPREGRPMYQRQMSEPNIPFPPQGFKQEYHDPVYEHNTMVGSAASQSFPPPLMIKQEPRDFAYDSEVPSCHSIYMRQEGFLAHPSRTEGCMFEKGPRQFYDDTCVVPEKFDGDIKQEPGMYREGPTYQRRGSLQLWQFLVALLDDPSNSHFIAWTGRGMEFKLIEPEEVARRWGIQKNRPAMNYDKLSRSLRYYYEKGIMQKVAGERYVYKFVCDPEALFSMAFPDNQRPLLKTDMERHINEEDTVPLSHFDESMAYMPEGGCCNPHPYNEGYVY
# Summary of the method: as §1
# ERF = target: T6, ERF (Homo sapiens, UniProt P50548 1-548); conditions: protein: recombinant; tags: N-terminal GST; dsDNA, one strand shown
# T6 sequence: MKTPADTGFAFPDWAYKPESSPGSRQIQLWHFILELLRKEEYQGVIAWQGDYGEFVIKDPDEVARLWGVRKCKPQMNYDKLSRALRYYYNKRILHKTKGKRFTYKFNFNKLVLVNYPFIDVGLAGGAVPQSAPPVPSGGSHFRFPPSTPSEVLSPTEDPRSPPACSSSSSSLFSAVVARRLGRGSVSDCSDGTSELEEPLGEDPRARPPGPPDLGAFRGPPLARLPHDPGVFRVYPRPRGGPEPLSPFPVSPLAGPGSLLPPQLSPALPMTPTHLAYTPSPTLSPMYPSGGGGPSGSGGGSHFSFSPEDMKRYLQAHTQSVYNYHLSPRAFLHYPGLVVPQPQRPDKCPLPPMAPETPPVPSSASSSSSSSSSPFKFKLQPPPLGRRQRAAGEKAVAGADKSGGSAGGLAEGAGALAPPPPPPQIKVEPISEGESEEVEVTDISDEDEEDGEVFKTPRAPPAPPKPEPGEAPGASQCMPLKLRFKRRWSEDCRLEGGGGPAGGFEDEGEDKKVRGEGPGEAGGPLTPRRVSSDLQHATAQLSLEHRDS
# Summary of the method: as §1
# ETV3L = target: T7, ETV3L (Homo sapiens, UniProt Q6ZN32 1-361); conditions: protein: recombinant; tags: N-terminal GST; dsDNA, one strand shown
# T7 sequence: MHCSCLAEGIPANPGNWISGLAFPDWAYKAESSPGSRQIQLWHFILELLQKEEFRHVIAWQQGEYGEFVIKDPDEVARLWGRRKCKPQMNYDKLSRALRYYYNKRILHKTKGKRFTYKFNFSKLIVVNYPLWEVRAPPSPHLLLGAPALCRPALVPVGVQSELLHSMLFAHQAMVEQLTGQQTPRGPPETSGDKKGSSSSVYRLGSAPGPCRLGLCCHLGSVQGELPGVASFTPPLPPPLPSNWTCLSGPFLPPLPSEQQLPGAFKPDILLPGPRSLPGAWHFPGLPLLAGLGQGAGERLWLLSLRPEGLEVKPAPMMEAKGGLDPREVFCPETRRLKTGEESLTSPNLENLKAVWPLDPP
# Summary of the method: as §1
# ETS2 = target: T8, ETS2 (Homo sapiens, UniProt P15036 1-469); conditions: protein: recombinant; tags: N-terminal GST; dsDNA, one strand shown
# T8 sequence: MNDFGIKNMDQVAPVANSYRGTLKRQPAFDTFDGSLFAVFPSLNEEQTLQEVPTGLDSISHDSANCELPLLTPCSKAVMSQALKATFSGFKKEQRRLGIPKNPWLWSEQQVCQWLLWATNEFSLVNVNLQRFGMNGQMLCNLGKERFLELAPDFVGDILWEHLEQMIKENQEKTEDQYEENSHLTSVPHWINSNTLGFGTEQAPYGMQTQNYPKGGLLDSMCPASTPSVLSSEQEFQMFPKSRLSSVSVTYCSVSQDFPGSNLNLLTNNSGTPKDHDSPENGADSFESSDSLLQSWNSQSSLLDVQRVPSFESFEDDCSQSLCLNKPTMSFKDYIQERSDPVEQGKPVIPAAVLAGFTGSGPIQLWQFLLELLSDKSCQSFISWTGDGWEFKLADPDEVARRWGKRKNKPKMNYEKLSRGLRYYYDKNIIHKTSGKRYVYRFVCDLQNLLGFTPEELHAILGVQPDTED
# Summary of the method: as §1
# SPDEF = target: T9, SPDEF (Homo sapiens, UniProt O95238 1-335); conditions: protein: recombinant; tags: N-terminal GST; dsDNA, one strand shown
# T9 sequence: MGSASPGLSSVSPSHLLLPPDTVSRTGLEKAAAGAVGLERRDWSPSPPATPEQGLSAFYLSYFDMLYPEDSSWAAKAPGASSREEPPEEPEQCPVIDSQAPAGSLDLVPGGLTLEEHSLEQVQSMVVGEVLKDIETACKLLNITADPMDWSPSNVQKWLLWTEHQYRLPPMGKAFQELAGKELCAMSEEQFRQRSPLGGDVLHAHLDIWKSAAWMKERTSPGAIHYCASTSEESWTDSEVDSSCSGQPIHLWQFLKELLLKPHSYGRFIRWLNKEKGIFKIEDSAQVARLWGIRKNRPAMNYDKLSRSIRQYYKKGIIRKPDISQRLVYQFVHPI
# Summary of the method: as §1
# ETV7 = target: T10, ETV7 (Homo sapiens, UniProt Q9Y603 1-341); conditions: protein: recombinant; tags: N-terminal GST; dsDNA, one strand shown
# T10 sequence: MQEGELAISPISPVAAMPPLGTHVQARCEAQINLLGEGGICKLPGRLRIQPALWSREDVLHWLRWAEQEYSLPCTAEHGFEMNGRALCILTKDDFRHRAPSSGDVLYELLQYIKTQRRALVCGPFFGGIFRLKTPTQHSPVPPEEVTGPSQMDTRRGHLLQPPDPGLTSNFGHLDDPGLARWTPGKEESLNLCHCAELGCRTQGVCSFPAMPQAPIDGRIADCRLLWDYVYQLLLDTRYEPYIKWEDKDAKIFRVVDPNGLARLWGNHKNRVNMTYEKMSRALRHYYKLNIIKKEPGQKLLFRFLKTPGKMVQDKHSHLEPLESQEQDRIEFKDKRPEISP
# Summary of the method: as §1
# ELF5 = target: T11, ELF5 (Homo sapiens, UniProt Q9UKW6-2 1-255); conditions: protein: recombinant; tags: N-terminal GST; dsDNA, one strand shown
# T11 sequence: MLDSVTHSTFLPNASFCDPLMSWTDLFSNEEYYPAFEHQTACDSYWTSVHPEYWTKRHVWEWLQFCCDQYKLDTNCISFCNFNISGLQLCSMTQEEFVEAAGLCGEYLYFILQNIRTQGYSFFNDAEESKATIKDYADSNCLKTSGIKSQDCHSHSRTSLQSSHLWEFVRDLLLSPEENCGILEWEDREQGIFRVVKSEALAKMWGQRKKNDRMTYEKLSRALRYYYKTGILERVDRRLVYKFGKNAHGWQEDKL
# Summary of the method: as §1
# ETV3 = target: T12, ETV3 (Homo sapiens, UniProt P41162-2 1-143); conditions: protein: recombinant; tags: N-terminal GST; dsDNA, one strand shown
# T12 sequence: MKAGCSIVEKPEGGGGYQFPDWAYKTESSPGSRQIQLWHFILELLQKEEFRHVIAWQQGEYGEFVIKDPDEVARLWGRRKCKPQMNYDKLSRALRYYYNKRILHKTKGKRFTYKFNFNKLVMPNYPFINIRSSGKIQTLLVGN
# Summary of the method: as §1
# ETV6 = ETV6 (Homo sapiens, UniProt P41212 1-452); conditions: protein: recombinant; tags: N-terminal GST; dsDNA, one strand shown
# Chain of ETV6 (P41212 whole entry): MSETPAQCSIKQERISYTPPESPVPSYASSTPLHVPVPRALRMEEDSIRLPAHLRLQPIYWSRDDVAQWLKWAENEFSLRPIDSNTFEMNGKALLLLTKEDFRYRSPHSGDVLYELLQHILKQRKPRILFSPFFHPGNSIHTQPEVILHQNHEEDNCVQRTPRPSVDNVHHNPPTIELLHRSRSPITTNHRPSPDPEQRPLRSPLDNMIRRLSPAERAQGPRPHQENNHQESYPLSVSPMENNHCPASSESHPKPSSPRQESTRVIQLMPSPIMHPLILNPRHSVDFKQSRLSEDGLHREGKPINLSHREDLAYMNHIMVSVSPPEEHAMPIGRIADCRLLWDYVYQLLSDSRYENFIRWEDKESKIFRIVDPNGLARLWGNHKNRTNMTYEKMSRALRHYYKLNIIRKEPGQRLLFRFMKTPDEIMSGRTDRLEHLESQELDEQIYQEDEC
# Summary of the method: as §1
sequence,measurement,setting,value
TTCTGG,binding signal,FEV,"1.19 fold enrichment (6-mer frequency, TF over GST control)"
same,binding signal,ETV5,"1.16 fold enrichment (6-mer frequency, TF over GST control)"
same,binding signal,HSF1,"4.45 fold enrichment (6-mer frequency, TF over GST control)"
same,binding signal,SPIC,"1.36 fold enrichment (6-mer frequency, TF over GST control)"
same,binding signal,ELF4,"1.29 fold enrichment (6-mer frequency, TF over GST control)"
same,binding signal,ELK4,"1.35 fold enrichment (6-mer frequency, TF over GST control)"
same,binding signal,ETV2,"1.42 fold enrichment (6-mer frequency, TF over GST control)"
same,binding signal,ELF3,"1.21 fold enrichment (6-mer frequency, TF over GST control)"
same,binding signal,CRX,"1.76 fold enrichment (6-mer frequency, TF over GST control)"
same,binding signal,ETV1,"1.21 fold enrichment (6-mer frequency, TF over GST control)"
same,binding signal,ERF,"1.35 fold enrichment (6-mer frequency, TF over GST control)"
same,binding signal,ETV3L,"1.23 fold enrichment (6-mer frequency, TF over GST control)"
same,binding signal,ETS2,"1.19 fold enrichment (6-mer frequency, TF over GST control)"
same,binding signal,SPDEF,"1.23 fold enrichment (6-mer frequency, TF over GST control)"
same,binding signal,ETV7,"1.21 fold enrichment (6-mer frequency, TF over GST control)"
same,binding signal,ELF5,"1.22 fold enrichment (6-mer frequency, TF over GST control)"
same,binding signal,ETV3,"1.2 fold enrichment (6-mer frequency, TF over GST control)"
same,binding signal,ETV6,"1.32 fold enrichment (6-mer frequency, TF over GST control)"
